For nine compounds, growth inhibition results are on record in PubChem BioAssay (NCI).

The panel holds about 79,000 compounds, 15% with a hit somewhere; the sample as a whole holds those more often. Values without a mark were called inactive. Activity calls are given as the source filed them. Rule as the data show it: active = growth inhibition above about 70%; inactive = the rest.

A short description of assay [1]: NCI Yeast Anticancer Drug Screen. Data for the rad50 strain (AID 155).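 Also: 0% = growth of vehicle-only cultures of the same strain.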 As to conditions: S. cerevisiae rad50 strain growth inhibition, hits give high values. The procedure, abridged:
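Readout: growth inhibition relative to vehicle-treated cultures. Compound exposure was carried out in a genetically defined yeast strain deficient in DNA damage repair.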

The nature of assay [2]: NCI Yeast Anticancer Drug Screen. Data for the mec2-1 strain (AID 157). As to conditions: S. cerevisiae mec2-1 strain, hits give high values. The method, boiled down:
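Compounds were applied to mec2-1 yeast cells. Their growth was then compared with that of vehicle-treated cultures to give growth inhibition.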

Assay [3] in a line: NCI Yeast Anticancer Drug Screen. Data for the sgs1 mgt1 strain (AID 161).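 Also: 0% = growth of cultures given vehicle only.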 The note with it: S. cerevisiae sgs1 mgt1 strain, hits give high values. The procedure, abridged:
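Growth of a repair-deficient yeast mutant was monitored after compound treatment and expressed as inhibition relative to vehicle-treated cultures.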

A short description of assay [4]: NCI Yeast Anticancer Drug Screen. Data for the cln2 rad14 strain (AID 165).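 Also: 0% = growth equal to vehicle treated cultures.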 The note with it: S. cerevisiae cln2 rad14 strain, hits give high values. The method, boiled down:
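Strain: cln2 rad14 yeast, altered in cell cycle control and DNA damage repair. Read-out: growth inhibition vs vehicle.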

Assay [5] in a line: NCI Yeast Anticancer Drug Screen. Data for the bub3 strain (AID 167). As to conditions: S. cerevisiae bub3 mutant strain, hits give high values. The method, boiled down: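 Readout: yeast growth inhibition, expressed relative to vehicle-only wells. The test organism is a mutant strain from a panel with lesions in DNA repair or checkpoint genes.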
Assay [6] in a line: NCI Yeast Anticancer Drug Screen. Data for the mlh1 rad18 strain (AID 175). The note with it: S. cerevisiae mlh1 rad18 strain growth inhibition, hits give high values. The procedure, abridged:
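A repair-deficient yeast strain is exposed to test compound, and growth is scored relative to vehicle-treated controls.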

[7] abbreviates: at 5.0 µM (retest, dose inferred, filed as 0.5).
Where [8] appears, read: at 50.0 µM (retest, dose inferred, filed as 5.0).

For the compound `COc1c(O)ccc2c1CN1CCc3cc4c(cc3C1C2)OCO4` (configuration not stated), the growth inhibition in assay [1] (setting [7]) was 18%; in assay [1] (setting [8]), 50%; in assay [1] (at 50.0 µM), 65.9%; in assay [2] (setting [7]), 9%; in assay [2] (setting [8]), 21%; in assay [2] (at 50.0 µM) it was 21.4%. Moreover, the growth inhibition in assay [3] (setting [7]) is 9%; in assay [3] (setting [8]) it was 65%; in assay [3] (at 50.0 µM), 49.2%; in assay [4] (setting [7]), 15%; in assay [4] (setting [8]), 22%; in assay [4] (at 50.0 µM) it was -16.2%. Also, the growth inhibition in assay [5] (setting [7]) is 6%; in assay [5] (setting [8]), 60%; in assay [5] (at 50.0 µM), 50.9%; in assay [6] (setting [7]), 11%; in assay [6] (setting [8]), 35%; in assay [6] (at 50.0 µM) it was 72.2% (active).
With `COc1ccc(CCCCC(=O)O)cc1O`, the growth inhibition in assay [1] (setting [7]) is -155%; in assay [1] (setting [8]), -161%; in assay [1] (at 50.0 µM), 40.9%; in assay [2] (setting [7]), -52%; in assay [2] (setting [8]), -54%; in assay [2] (at 50.0 µM) it was 14.1%. The growth inhibition in assay [3] (setting [7]) was -56%; in assay [3] (setting [8]), -65%; in assay [3] (at 50.0 µM), 29.9%; in assay [4] (setting [7]), -57%; in assay [4] (setting [8]), -55%; in assay [4] (at 50.0 µM), 61.9%. The growth inhibition in assay [5] (setting [7]) was -69%; in assay [5] (setting [8]), -80%; in assay [5] (at 50.0 µM) it was 2.5%; in assay [6] (setting [7]), -117%; in assay [6] (setting [8]), -117%; in assay [6] (at 50.0 µM) it was 28.4%.
Take `CC1=CCCc2c1cc1ccc3cccc4ccc2c1c34`: the growth inhibition in assay [1] (setting [7]) was 8%; in assay [1] (setting [8]), -6%; in assay [1] (at 50.0 µM) it was 49.5%; in assay [2] (setting [7]) it was -7%; in assay [2] (setting [8]) it was -8%; in assay [2] (at 50.0 µM) it was 79.7% (active). In addition, the growth inhibition in assay [3] (setting [7]) is -4%; in assay [3] (setting [8]), 16%; in assay [3] (at 50.0 µM) it was 94.2% (active); in assay [4] (setting [7]) it was -2%; in assay [4] (setting [8]), -8%; in assay [4] (at 50.0 µM), 28.1%. For the same compound, the growth inhibition in assay [5] (setting [7]) was -5%; in assay [5] (setting [8]), -10%; in assay [5] (at 50.0 µM), 91.2% (active); in assay [6] (setting [7]), -11%; in assay [6] (setting [8]), -6%; in assay [6] (at 50.0 µM), 89.8% (active).
In the case of `Cc1ccc(NC(=S)SCc2ccc3c(c2)OCO3)cc1Cl`, the growth inhibition in assay [1] (setting [7]) is 19%; in assay [1] (setting [8]), 96% (active); in assay [1] (at 50.0 µM), 98.9% (active); in assay [2] (setting [7]) it was 15%; in assay [2] (setting [8]) it was 99% (active); in assay [2] (at 50.0 µM), 99.5% (active). Further, the growth inhibition in assay [3] (setting [7]) was 16%; in assay [3] (setting [8]) it was 98% (active); in assay [3] (at 50.0 µM), 99% (active); in assay [4] (setting [7]), -7%; in assay [4] (setting [8]), 97% (active); in assay [4] (at 50.0 µM) it was 98.8% (active). Moreover, the growth inhibition was 15% in assay [5] (setting [7]); 99% (active) in assay [5] (setting [8]); 99.2% (active) in assay [5] (at 50.0 µM); 39% in assay [6] (setting [7]); 97% (active) in assay [6] (setting [8]); 99.2% (active) in assay [6] (at 50.0 µM).
Turning to `C=CCNC(=S)N/N=C/c1nccc(-c2ccccc2)c1C`, the growth inhibition was 37% in assay [1] (setting [7]); 96% (active) in assay [1] (setting [8]); 73.3% (active) in assay [1] (at 50.0 µM); 29% in assay [2] (setting [7]); 97% (active) in assay [2] (setting [8]); 81.6% (active) in assay [2] (at 50.0 µM). In addition, the growth inhibition is 46% in assay [3] (setting [7]); 96% (active) in assay [3] (setting [8]); 82% (active) in assay [3] (at 50.0 µM); 38% in assay [4] (setting [7]); 94% (active) in assay [4] (setting [8]); 84.7% (active) in assay [4] (at 50.0 µM). Also, the growth inhibition in assay [5] (setting [7]) was 54%; in assay [5] (setting [8]) it was 95% (active); in assay [5] (at 50.0 µM), 84.5% (active); in assay [6] (setting [7]) it was 24%; in assay [6] (setting [8]), 93% (active); in assay [6] (at 50.0 µM) it was 78.5% (active).
On to `O=C(Nc1ccc(NC(=O)Nc2cc(C(=O)Nc3ccc(C4=NCCN4)cc3)ccc2C(=O)Nc2ccc(C3=NCCN3)cc2)cc1)Nc1cc(C(=O)Nc2ccc(C3=NCCN3)cc2)ccc1C(=O)Nc1ccc(C2=NCCN2)cc1`, for which the growth inhibition in assay [1] (setting [7]) was 7%; in assay [1] (setting [8]), -4%; in assay [1] (at 50.0 µM) it was 95.5% (active); in assay [2] (setting [7]), 0%; in assay [2] (setting [8]), -6%; in assay [2] (at 50.0 µM), 94.5% (active). Also, the growth inhibition in assay [3] (setting [7]) is 2%; in assay [3] (setting [8]) it was -3%; in assay [3] (at 50.0 µM), 95.9% (active); in assay [4] (setting [7]), -1%; in assay [4] (setting [8]) it was 1%; in assay [4] (at 50.0 µM), 95% (active). For the same compound, the growth inhibition in assay [5] (setting [7]) was 2%; in assay [5] (setting [8]) it was 16%; in assay [5] (at 50.0 µM) it was 97% (active); in assay [6] (setting [7]), 7%; in assay [6] (setting [8]), -2%; in assay [6] (at 50.0 µM), 96.5% (active).
With `O=[N+]([O-])/C(C(Cl)=C(Cl)Cl)=C(/Cl)SCc1ccccc1`, the growth inhibition is 100% (active) in assay [1] (setting [7]); 99% (active) in assay [1] (setting [8]); 89.8% (active) in assay [1] (at 50.0 µM); 100% (active) in assay [2] (setting [7]); 99% (active) in assay [2] (setting [8]); 93.4% (active) in assay [2] (at 50.0 µM). Besides, the growth inhibition was 99% (active) in assay [3] (setting [7]); 99% (active) in assay [3] (setting [8]); 90.1% (active) in assay [3] (at 50.0 µM); 99% (active) in assay [4] (setting [7]); 99% (active) in assay [4] (setting [8]); 91.5% (active) in assay [4] (at 50.0 µM). For the same compound, the growth inhibition in assay [5] (setting [7]) was 99% (active); in assay [5] (setting [8]), 99% (active); in assay [5] (at 50.0 µM), 91.5% (active); in assay [6] (setting [7]), 99% (active); in assay [6] (setting [8]), 99% (active); in assay [6] (at 50.0 µM) it was 86.2% (active).
As for `O=C(CCCO)N/N=C\c1ccc([N+](=O)[O-])s1`, the growth inhibition was 5% in assay [1] (setting [7]); 31% in assay [1] (setting [8]); 18.8% in assay [1] (at 50.0 µM); -7% in assay [2] (setting [7]); 23% in assay [2] (setting [8]); -3.55% in assay [2] (at 50.0 µM). In addition, the growth inhibition in assay [3] (setting [7]) is 8%; in assay [3] (setting [8]), 39%; in assay [3] (at 50.0 µM), 31.8%; in assay [4] (setting [7]), -2%; in assay [4] (setting [8]), 20%; in assay [4] (at 50.0 µM), 72.2% (active). Further, the growth inhibition in assay [5] (setting [7]) was -1%; in assay [5] (setting [8]), 17%; in assay [5] (at 50.0 µM), 5.5%; in assay [6] (setting [7]) it was 12%; in assay [6] (setting [8]), 74% (active); in assay [6] (at 50.0 µM) it was 62.2%.
As to `CC1=CC(=O)c2c(O)c3c(c(O)c2C1=O)C1C(O)C(C3=O)C23C(=O)c4c(O)c(C)cc(O)c4C(O)=C2C(=O)CC(O)C13` (configuration not stated), the growth inhibition in assay [1] (setting [7]) is -27%; in assay [1] (setting [8]), 93% (active); in assay [1] (at 50.0 µM), 91.5% (active); in assay [2] (setting [7]), 7%; in assay [2] (setting [8]), 98% (active); in assay [2] (at 50.0 µM), 93.3% (active). In addition, the growth inhibition is -21% in assay [3] (setting [7]); 96% (active) in assay [3] (setting [8]); 92.7% (active) in assay [3] (at 50.0 µM); 14% in assay [4] (setting [7]); 97% (active) in assay [4] (setting [8]); 91.3% (active) in assay [4] (at 50.0 µM). In addition, the growth inhibition in assay [5] (setting [7]) was 12%; in assay [5] (setting [8]), 97% (active); in assay [5] (at 50.0 µM), 91.1% (active); in assay [6] (setting [7]) it was 9%; in assay [6] (setting [8]), 96% (active); in assay [6] (at 50.0 µM), 91.8% (active).
